According to PubChem BioAssay (NCI):
About 83,000 compounds went through this panel and 20% of them were active in at least one assay; those are over-represented in the sample as a whole.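 Activity criterion: percent growth below 10, measured after cells in 96-well plates were exposed to a single compound concentration for 48 hours.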 The source made the active and inactive calls.

Assays:
Experiment in all cases: NCI-60 one-dose screen, 48 h (100 = growth as untreated, 0 = no growth, -100 = all killed)
Conditions in all cases: 10 µM unless noted
[1] = test system: NCI-H23 lung
[2] = test system: NCI-H226 lung
[3] = test system: NCI-H322M lung
[4] = test system: HOP-62 NSCLC
[5] = test system: NCI-H460 lung
[6] = test system: HOP-92 NSCLC
[7] = test system: A549/ATCC NSCLC
[8] = test system: 786-0 renal
[9] = test system: COLO 205 colon
[10] = test system: NCI-H522 lung

Measured: growth

O=[N+]([O-])c1cccc(/C=C/c2ccc3ccccc3n2)c1
inactive: [1] 85.8% | [2] 82.9% | [3] 74.3% | [4] 55.5% | [5] 77.1% | [6] 66.6% | [7] 79.5% | [8] 70.4% | [9] 91.7%

C1=C[C@H]2O[C@@H]1c1ccc3[nH]ccc3c12
inactive: [1] 96% | [2] 101% | [3] 110% | [5] 102% | [6] 120% | [10] 41.7% | [7] 89.4% | [8] 106% | [9] 110%

CC1Cc2c(Cl)ncnc2N(C)c2ccc(Cl)cc21 (configuration not stated)
active: [2] -5.56% | [6] 8.05% | [8] 8.16% | [9] -77.6%
inactive: [1] 13.5% | [3] 36.8% | [4] 13.6% | [5] 19.2% | [7] 17.9%

C[n+]1c2ccccc2nc2c(N)cc(N)cc21
inactive: [1] 71.9% | [2] 37.2% | [3] 71.2% | [4] 56.6% | [5] 86.6% | [6] 84.2% | [7] 82% | [8] 62.2% | [9] 49.8%

Cc1cc(N2CCCCCC2)nc(N2CCN(CC(=O)Nc3ccc4c(ccn4Cc4ccccc4)c3)CC2)n1
inactive: [1] 48.3% | [2] 53.5% | [3] 80.7% | [4] 54.1% | [5] 36.7% | [7] 46.8% | [8] 39% | [9] 31.2%
active: [6] 8.3%

NC(=O)c1cccc(-c2ccc(S(=O)(=O)Nc3ccc4c(c3)N(C(=O)C3CC3)CCC4)cc2)c1
inactive: [1] 48% | [2] 63.7% | [3] 70% | [4] 38.4% | [5] 17.1% | [6] 33.7% | [7] 50.8% | [8] 100% | [9] 43.6%

Nc1nnc(CSc2nnc3n(Cc4ccccc4)c(=O)c4c5c(sc4n23)CCCC5)s1
inactive: [1] 88.5% | [2] 90.6% | [3] 111% | [4] 99.2% | [5] 15.4% | [6] 70.6% | [7] 95.1% | [8] 93.3% | [9] 77.4%

COc1ccc2nc3c(cc2c1)C(=O)CC(c1ccccc1)C3 (configuration not stated)
inactive: [1] 47.5% | [2] 26.5% | [3] 37.8% | [4] 39.2% | [6] 61.6% | [7] 34.8% | [8] 52.8%
active: [5] 8.79% | [9] 1.93%

CC(C)C1=NOC(=O)C1=Cc1cn(-c2ccccc2)nc1-c1cccc([N+](=O)[O-])c1
inactive: [1] 91.9% | [2] 102% | [3] 98.1% | [4] 99.1% | [5] 87.9% | [6] 88.8% | [7] 97% | [8] 76.7% | [9] 109%

COc1ccc(-c2nc3ccccn3c2/C=C/C(=O)c2cc(OC)c(OC)c(OC)c2)cc1OC
active: [5] 0.623% | [6] -22.5%
inactive: [1] 16.3% | [2] 23.3% | [3] 51.3% | [4] 28.5% | [7] 20.7% | [8] 24.7% | [9] 17.9%

ClC1=C(Cl)C(Cl)=C(Cl)C1=Cc1ccccc1
active: [1] -58.6% | [2] -73% | [3] -13.2% | [4] -32.7% | [5] -52.6% | [6] -49.1% | [7] -0.255% | [8] -90.3% | [9] -55.6%

COc1ccc2[nH]c(C(=O)N3CCN(C(=O)OCc4ccc5c(Br)cc(Br)c(O)c5n4)CC3)cc2c1
active: [1] -78.2% | [2] -84.3% | [3] -87.1% | [4] -67% | [5] -60.3% | [6] -83.9% | [7] -79.5% | [8] -93% | [9] -83.1%

CN(C)c1cc(NN=C(c2ccc(O)cc2)c2ccc(O)cc2)c([N+](=O)[O-])cc1[N+](=O)[O-]
active: [10] 1.73%
inactive: [1] 41% | [2] 98.7% | [3] 117% | [5] 30.4% | [6] 73% | [7] 13.2% | [8] 16.7% | [9] 89.5%

Cn1cc(-c2noc(-c3cn(C)c4ncc(F)cc34)n2)c2cc(Br)ccc21
inactive: [1] 79.9% | [2] 98.7% | [3] 53.7% | [5] 22.8% | [6] 81.1% | [10] 74.8% | [7] 45.2% | [8] 49.4% | [9] 77.9%

CCN(CC)CCCNCc1cc(-c2ccccc2)nc2ccccc12
inactive: [1] 36% | [2] 86.5% | [3] 102% | [5] 105% | [6] 49.5% | [10] 74.7% | [7] 87.9% | [8] 76.1% | [9] 117%

Cn1cc(-c2nnc(-c3cn(C)c4ncc(Br)cc34)s2)c2cc(Br)ccc21
inactive: [1] 99.5% | [2] 91.8% | [3] 89.8% | [5] 99.4% | [6] 57.2% | [10] 94.2% | [7] 94.4% | [8] 93.5% | [9] 105%

COc1cc2c(cc1OCCCN1CCN(CCCOc3cc4c(cc3OC)C(=O)N3C[C@H](F)C[C@H]3C=N4)CC1)N=C[C@@H]1C[C@@H](F)CN1C2=O
active: [3] -23.6% | [5] 1.24% | [6] -6.06% | [10] -48.8% | [7] 6.52% | [9] -47.1%
inactive: [1] 10.5% | [2] 17.2% | [8] 12.4%

COc1ccc(C=C2c3ccccc3-c3ccccc32)cc1
inactive: [1] 67.6% | [2] 68.6% | [3] 72.2% | [5] 30.6% | [6] 67.3% | [10] 13.7% | [7] 52.2% | [8] 58.5% | [9] 29.6%

Cc1ccc(Cn2c(O)c(N=NC(=O)c3ccc(S(N)(=O)=O)cc3)c3ccccc32)cc1
inactive: [1] 101% | [2] 93.9% | [3] 99.1% | [5] 104% | [6] 106% | [10] 97.3% | [7] 93.8% | [8] 105% | [9] 115%

CC(=O)OC[C@]12CC[C@@H]([C@@H](C)C(N)=O)[C@@H]1[C@H]1CC[C@@H]3[C@@]4(C)CC[C@H](OC(C)=O)C(C)(C)[C@@H]4CC[C@@]3(C)[C@]1(C)CC2
active: [1] -40.3% [100 µM] | [2] -58.5% [100 µM] | [3] -78.2% [100 µM] | [5] -61.8% [100 µM] | [6] -83.1% [100 µM] | [10] -61.1% [100 µM] | [7] 9.89% [100 µM] | [8] -74% [100 µM] | [9] -53% [100 µM]

CC(=O)n1cc(C=O)c2ccccc21
inactive: [1] 94.4% | [2] 91.1% | [3] 105% | [5] 112% | [6] 94.8% | [10] 91.3% | [7] 89.4% | [8] 101% | [9] 104%

CC(C)C1=NOC(=O)C1=Cc1cn(-c2cccnc2)nc1-c1ccccc1
inactive: [1] 107% | [2] 106% | [3] 100% | [5] 103% | [6] 92.6% | [10] 82.7% | [7] 94.8% | [8] 82.2% | [9] 107%

O=C1/C(=C/c2cccc(OCc3ccccc3)c2)Oc2cc(OCCN3CCCCC3)ccc21
inactive: [1] 86.4% | [2] 100% | [3] 75.4% | [5] 83.3% | [6] 46.9% | [10] 106% | [7] 79.5% | [8] 67.7% | [9] 93.8%

CCN(CC)CCCCCCNc1cccc2cc(Br)cnc12
inactive: [1] 85.7% | [2] 108% | [3] 94.3% | [5] 87.3% | [6] 71.6% | [10] 26.7% | [7] 97.8% | [8] 92.8% | [9] 89.9%

Brc1ccc2c(c1)CN(C1CCCCC1)CO2
inactive: [1] 96.9% | [2] 91.3% | [3] 124% | [5] 102% | [6] 89.3% | [10] 108% | [7] 110% | [8] 117% | [9] 116%

COCCCNc1nc(NC(=O)c2cc(Br)cc(C(F)(F)F)c2)cc(-c2cccnc2)n1
inactive: [1] 103% | [2] 91.8% | [3] 99.9% | [5] 85.7% | [6] 57.9% | [10] 83.6% | [7] 82% | [8] 85.8% | [9] 96.4%

CCOC(=O)C(C(C)=O)c1nc2sc3cc(Cl)c(Cl)cc3n2c(=O)c1C#N (configuration not stated)
inactive: [1] 94.7% | [2] 95.3% | [3] 114% | [5] 92.7% | [6] 76.8% | [10] 62.9% | [7] 108% | [8] 114% | [9] 108%

CCCc1cc2cc(-n3nc(C)c4c3CC(C)(C)CC4=O)cc(NC3CCSCC3)c2c(=O)[nH]1
inactive: [1] 36.8% | [2] 90.2% | [3] 63.4% | [5] 66.5% | [6] 93.2% | [10] 47.7% | [7] 49.1% | [8] 66.8% | [9] 41.9%
